{"source": "PubChem BioAssay (NCATS)", "note": "Results filed as inconclusive are left out. Values without a mark were called inactive. The source made the active and inactive calls. The call rests on the fitted dose curve; in most records, active means well fitted inhibition curve with a large enough effect; inconclusive means small, poorly fitted or top-dose-only effect; inactive means no such curve, though single readings can be large or run the other way. Potency means the concentration at half of the fitted maximal effect."}
{"experiment": "qHTS Screen of the MIPE 4.0 Collection Against Ewings Sarcoma (TC32) (AID 1259256); further: nearly all actives have a fitted effect of over 45% in size;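 on viability (percent of control): 100% = DMSO-treated cells and 0% = medium-only wells without cells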", "details": "TC32 Ewing sarcoma viability, CellTiter-Glo, 48 h; series mostly up to 45.8 µM; viability (percent of control): at the top concentration", "from_the_text": "There is a large unmet medical need for treatments for Ewing sarcoma, a pediatric sarcoma. We sought to identify compounds that inhibited Ewing sarcoma cells in vitro with the goal to then test promising drugs in two drug combinations in vitro to look for synergistic drug combinations. Promising combinations would then proceed to additional validation, including in vivo testing.\nUsing the NCATS developed oncology compound library called the Mechanism of Interrogation Plate (MIPE), four Ewing sarcoma cell lines were evaluated (TC32, TC71, RDES, EW8). Compounds, in a 12-point titration series, were incubated with cells for 48 hours and the read out was cell viability (CellTiter-Glo from Promega). These initial experiments were used to select appropriate concentrations of each single agent for subsequent two-drug matrix combinations such that the concentrations in the matrices would span both activity and non-activity.\nCells, in the log phase of growth, were seeded in 5 uL of RPMI plus 5% FBS, […] L-glutamine, 100 U/ml penicillin and 100 ug/ml streptomycin into 1536-well solid-bottom white tissue culture treated Greiner Bio One Plates (789173-F) using a MultiDrop Combi (Thermofisher Scientific) dispenser and a small sterile cassette. One column was media alone to be used as a :\"no cells\" control. The plates were then covered with sterilized stainless steel gasketed lids from Kalypsys. After allowing cells to attach for 4 hours, 23 nL of test compound or control (negative control DMSO and positive control 9.2 uM Bortezomib-final) were added from a 1536-well polypropylene compound source plate to each well using a 1536 head pin tool from Kalypsys. Cells were then incubated for 48 hours at 37C, 95% relative humidity and 5% CO2. After 48 hours, plates were removed from the incubator and 3 uL of CellTiter-Glo (Promega) was added using an Aurora Flying Reagent Dispenser Bioraptor. Plates were incubated at room temperature for 10 minutes prior to reading the luminescence on the Viewlux (PerkinElmer). The relative luciferase units are used to calculate the percent activity using the activity of DMSO in the cells and no cells columns for normalization of no inhibition and full inhibition respectively.", "units": {"viability (percent of control)": "%"}}
{"smiles": "CNCCCC12CCC(c3ccccc31)c1ccccc12", "Potency": "23.5 µM (active)"}
{"smiles": "COc1cc2nc(N(C)CCCNC(=O)C3CCCO3)nc(N)c2cc1OC", "note": "(stereo not given)", "viability (percent of control)": 98.9}
{"smiles": "CN(C)C(=N)N=C(N)N", "viability (percent of control)": 150}
{"smiles": "Cc1ccccc1N1C(=O)c2cc(S(N)(=O)=O)c(Cl)cc2NC1C", "note": "(stereo not given)", "viability (percent of control)": 124}
{"smiles": "CC12CC3CC(C)(C1)CC(N)(C3)C2", "viability (percent of control)": 137}
{"smiles": "NS(=O)(=O)c1cc2c(cc1Cl)NCNS2(=O)=O", "viability (percent of control)": 125}
{"smiles": "O=c1c(O)c(-c2ccc(O)c(O)c2)oc2cc(O)cc(O)c12", "Potency": "20.9 µM (active)"}
{"smiles": "OCCN1CCN(CCCN2c3ccccc3Sc3ccc(C(F)(F)F)cc32)CC1", "Potency": "23.5 µM (active)"}
{"smiles": "CC(C(=O)O)c1cccc(C(=O)c2ccccc2)c1", "note": "(stereo not given)", "Potency": "14.8 µM (active)"}
{"smiles": "Cc1cc(C(C)(C)C)cc(C)c1CC1=NCCN1", "viability (percent of control)": 108}
{"smiles": "CCOC(=O)C(C)(C)Oc1ccc(Cl)cc1", "viability (percent of control)": 105}
{"smiles": "O=C(CCCN1CCC(O)(c2ccc(Cl)cc2)CC1)c1ccc(F)cc1", "Potency": "20.9 µM (active)"}
{"smiles": "CN1CCN(CCCN2c3ccccc3Sc3ccc(Cl)cc32)CC1", "Potency": "26.4 µM (active)"}
{"smiles": "CN(C)c1nc(N(C)C)nc(N(C)C)n1", "viability (percent of control)": 136}
{"smiles": "CC(C)(Oc1ccc(C2CC2(Cl)Cl)cc1)C(=O)O", "note": "(stereo not given)", "Potency": "42.9 µM (active)"}
{"smiles": "Cn1c(=O)c2c(ncn2C)n(C)c1=O", "viability (percent of control)": 120}
{"smiles": "CC(COc1ccccc1)N(CCCl)Cc1ccccc1", "note": "(stereo not given)", "viability (percent of control)": 110}
{"smiles": "COc1ccccc1OCCNCC(O)COc1cccc2[nH]c3ccccc3c12", "note": "(stereo not given)", "viability (percent of control)": 108}
{"smiles": "CN(C)CCC=C1c2ccccc2C=Cc2ccccc21", "Potency": "16.6 µM (active)"}
{"smiles": "CC#C[C@]1(O)CC[C@H]2[C@@H]3CCC4=CC(=O)CCC4=C3[C@@H](c3ccc(N(C)C)cc3)C[C@@]21C", "Potency": "0.264 µM (active)"}
{"smiles": "NC(CO)C(=O)NNCc1ccc(O)c(O)c1O", "note": "(stereo not given)", "Potency": "26.4 µM (active)"}
{"smiles": "O=C1N(c2ccccc2)c2ccccc2C1(Cc1ccncc1)Cc1ccncc1", "viability (percent of control)": 106}
{"smiles": "COc1ccc(C2CNC(=O)C2)cc1OC1CCCC1", "note": "(stereo not given)", "viability (percent of control)": 124}
{"smiles": "CCC1(c2ccccc2)C(=O)NCNC1=O", "Potency": "14.8 µM (active)"}
{"smiles": "CCOC(=O)c1ncn2c1CN(C)C(=O)c1cc(F)ccc1-2", "Potency": "13.2 µM (active)"}
{"smiles": "NC(=O)NO", "viability (percent of control)": 95.2}
{"smiles": "COc1ccc2[nH]cc(CCNC(C)=O)c2c1", "Potency": "3.32 µM (active)"}
{"smiles": "CN1CCC(=C2c3ccccc3CC(=O)c3sccc32)CC1", "Potency": "16.6 µM (active)"}
{"smiles": "CN(C)CCCN1c2ccccc2CCc2ccc(Cl)cc21", "Potency": "2.96 µM (active)"}
{"smiles": "CCCCc1oc2ccccc2c1C(=O)c1cc(I)c(OCCN(CC)CC)c(I)c1", "Potency": "8.33 µM (active)"}
{"smiles": "O=c1c(-c2ccc(O)cc2)coc2cc(O)cc(O)c12", "viability (percent of control)": 116}
{"smiles": "Cc1ccc(-c2cc(C(F)(F)F)nn2-c2ccc(S(N)(=O)=O)cc2)cc1", "Potency": "11.8 µM (active)"}
{"smiles": "O=C1Cc2cc(CCN3CCN(c4nsc5ccccc45)CC3)c(Cl)cc2N1", "Potency": "23.5 µM (active)"}
{"smiles": "Clc1ccc2nsnc2c1NC1=NCCN1", "viability (percent of control)": 120}
{"smiles": "O=C(c1ccc(F)cc1)C1CCN(CCn2c(=O)[nH]c3ccccc3c2=O)CC1", "viability (percent of control)": 130}
{"smiles": "COc1cc2c(c(OC)c1OC)-c1ccc(OC)c(=O)cc1[C@@H](NC(C)=O)CC2", "viability (percent of control)": 110}
{"smiles": "CC1(C)O[C@H]2CC(=O)OC[C@]23[C@H]2CC[C@@]4(C)[C@H](c5ccoc5)OC(=O)[C@H]5O[C@]54[C@]2(C)C(=O)C[C@@H]13", "viability (percent of control)": 112}
{"smiles": "CC(C)C(=O)Nc1ccc([N+](=O)[O-])c(C(F)(F)F)c1", "Potency": "13.2 µM (active)"}
{"smiles": "Nc1nc2c(ncn2COC(CO)CO)c(=O)[nH]1", "viability (percent of control)": 112}
{"smiles": "CS(=O)(=O)Nc1ccc([N+](=O)[O-])cc1Oc1ccccc1", "Potency": "14.8 µM (active)"}
